Experimental findings from PubChem BioAssay (EPA / NIEHS) are described below.

Where “and” joins values, the source holds several entries; their conditions need not be identical. Identical values can stand only once. Calls of active or inactive are those of the source. The calls were made as follows: active = hit-call score of the fitted dose curve at least 0.9, where 1 is the maximum; inactive = score below 0.9.

Read-out in this test: Monocyte Chemoattractant Protein-1 (MCP1), CCL2 (gene 6347)
The experiment in a line: BSK_SAg_MCP1: BioMAP Diversity Plus: SAg Assay for Monocyte Chemoattractant Protein-1 (MCP1) Biomarker Activity (AID 2283090). The conditions noted are these: primary human HUVEC with PBMC; actives raise or lower the signal. The protocol: BSK_SAg is a cell-based, multiplexed-readout assay that uses umbilical vein endothelium and peripheral blood mononuclear cells, a human vascular primary cell co-culture, with measurements taken at 24 hours after chemical dosing in a 96-well plate.BSK_SAg_MCP1 is an assay component measured in the BSK_SAg assay. It measures MCP-1 antibody related to regulation of gene expression using ELISA technology.Data from the assay component BSK_SAg_MCP1 was analyzed into 1 assay endpoint. This assay endpoint, BSK_SAg_MCP1, was analyzed with bidirectional fitting relative to DMSO as the negative control and baseline of activity. Using a type of binding reporter, gain or loss-of-signal activity can be used to understand changes in the signaling as they relate to the gene CCL2. Furthermore, this assay endpoint can be referred to as a primary readout, because this assay has produced multiple assay endpoints where this one serves a signaling function. To generalize the intended target to other relatable targets, this assay endpoint is annotated to the cytokine intended target family, where the subfamily is chemotactic factor.
The levels of cell surface (or secreted, indicated by the prefix "s") biomarker endpoints were measured by ELISA. Overt cytotoxicity to cells in confluent adherent cultures (all systems other than the BT system) was assessed by measuring total protein levels using sulforhodamine B (SRB) staining in parallel cultures at the time of biomarker measurements, indicated as SRB endpoints. For proliferation assays for adherent cell types, individual cell types are cultured at sub-confluence and relative cell numbers quantified by SRB staining at time points optimized for each system (48 h: 3C and CASM3C systems; 72 h: BT and HDF3CGF systems; 96 h: SAg system). SRB was performed by staining cells with 0.1% SRB after fixation with 10% TCA and reading wells at 560 nm.Viability and proliferation of PBMC (T cells) was quantified by Alamar Blue reduction for the SAg and BT systems. For PBMC viability (referred to as PBMC Cytotoxicity within the assay endpoint names), cells were plated (75,000/well in a 96-well plate) and then chemical samples added for 1 h before addition of activators, SEB and TSST-1 (20 ng/mL final concentration each). Cells were incubated for 90 h. Then, Alamar Blue (20 uL/well) (Invitrogen, Cat DAL1100) was added for 6 h, and the plates were read with a fluorescence microplate reader at 546/580 nm (excitation/emission). For PBMC proliferation, cells were plated and activated as above but incubated for only 16 h prior to addition of Alamar Blue. Plates were read after 6 h.
As for `C=CC(=O)OCC(Br)CBr` (stereo unspecified), the half-maximal activity concentration (AC50) is 24.8 µM (active). Regarding `C/C=C\C/C=C/CCCCCCCCOC(C)=O`, the outcome was inactive. Still for that read-out and setting: the same measure for `CC(C)(c1cc(Br)c(OCCO)c(Br)c1)c1cc(Br)c(OCCO)c(Br)c1`: “inactive”. As for `C=CCOc1c(Br)cc(Br)cc1Br`, the result was inactive. On the same count and under the same terms, the same measure for `c1ccc2c(c1)ccc1cc3c(ccc4ccccc43)cc12`: “inactive”; for `CCO[Si](CCCN=C=O)(OCC)OCC`: “inactive”. `CCOc1nc(F)cc2nc(S(=O)(=O)Nc3c(Cl)cccc3C(=O)OC)nn12`: the outcome was inactive. `COCc1c(C(C)C)nc(C(C)C)c(/C=C/[C@@H](O)C[C@@H](O)CC(=O)O)c1-c1ccc(F)cc1`: the outcome was inactive. Take `CCCCC(CC)COCC1CO1` (stereo unspecified): the outcome was inactive. On to `O=C1CCCN1CCO`, for which the outcome was inactive.

As to `O=c1c2ccccc2oc2ccccc12`, the result was inactive.

On to `CC1OC1C1CCC2(C)OC2C1` (stereo unspecified), for which the result was inactive.

Turning to `C=CC=CC=CCCCCC`, the outcome was inactive. `CN1C(=O)N(C)C(O)C1O` (stereo unspecified): the outcome was inactive. The same measure, in the same setting: the same measure for `CO[Si](OC)(OC)c1ccccc1`: “inactive”. Consider `CCCCCCCCCCCCCCCC[N+](C)(C)CC`, for which the AC50 was 2.24 µM (active).

As to `CCCCCCCCc1ccc(Nc2ccc(CCCCCCCC)cc2)cc1`, the result was inactive. The same measure, in the same setting: for `C=CCOCC(O)CCl` (stereo unspecified) the value was “inactive”; for `O=C(c1ccc(O)cc1)c1ccc(O)cc1O`, “inactive”. `N#[N+]c1ccc2c(S(=O)(=O)[O-])cccc2c1O`: the result was inactive. Same read-out and setting: for `S=C(NC1CCCCC1)NC1CCCCC1` the value was “inactive”; for `c1ccc(-c2ccccn2)nc1`, “inactive”; for `CC(C)C(=O)C(C)C`, “inactive”. The same measure, in the same setting: for `CCCCC(CC)COC(=O)c1ccccc1O` (stereo unspecified) the value was “inactive”. Turning to `CCOC(=O)c1ccccc1C(=C1C=C(Br)C(=O)C(Br)=C1)c1cc(Br)c(O)c(Br)c1`, the AC50 is 20.7 µM (active) and 21 µM (active).

As for `O=C(Nc1ccccc1SSc1ccccc1NC(=O)c1ccccc1)c1ccccc1`, the result was inactive.

Take `CCCCNc1ccc(NCCCC)c2c1C(=O)c1ccccc1C2=O`: the outcome was inactive.

Turning to `CCO[Si](C)(OCC)OCC`, the outcome was inactive. For the compound `O=Nc1ccc(O)cc1`, the outcome was inactive.

Regarding `C=C[Si](OC(C)=O)(OC(C)=O)OC(C)=O`, the result was inactive. On to `c1ccc2c(c1)ccc1ncccc12`, for which the result was inactive. Still for that read-out and setting: for `CCCCC/C=C\C/C=C\CCCCCCCC(=O)OC` the value was “inactive”. Regarding `COc1ccc2nc(N)sc2c1`, the outcome was inactive. With `C#CC1(O)CC[C@H]2[C@@H]3CCC4=CCCC[C@@H]4[C@H]3CC[C@@]21C` (stereo partly specified), the AC50 is 31.8 µM (active).

With `Nc1ccc(N)c(Cl)c1`, the AC50 is 30.8 µM (active) and 31.3 µM (active). The same measure, in the same setting: the same measure for `O=C(Cl)c1cc(C(=O)Cl)cc(C(=O)Cl)c1`: 29.1 µM (active).

Usually AC50 stands for the concentration giving half of the maximal activity seen.
